Values joined by “and” are separate entries in the source; they are usually repeats but may differ in a detail not shown here. Equal entries are not always repeated. Unmarked numbers belong to inactive results. Inconclusive results are not listed. Active and inactive are the calls of the source. Unless noted, the call rests on the fitted dose curve; in most records, active means well fitted curve in the direction sought with a large enough effect; inconclusive means small, poorly fitted or top-dose-only effect, or another doubt; inactive means no such curve, though single readings can be large; an effect the other way counts as inactive or inconclusive.

Assay [1] is described as follows: Stat Signaling Pathway (AID 446; active means well fitted curve in either direction with a large enough effect, not every such curve was filed as active;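 further: ME-180 cervical cancer cells given 40 pM IL-6 alongside compound; SIE-controlled beta-lactamase reporter measured as 460/530 nm FRET emission ratio; on the % scale 0 is the no-effect control and ±100 the full control effect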). The method in brief:
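Compound effects on IL-6-induced STAT reporter activity were measured in ME-180 cells. After overnight culture, cells were co-treated with 40 pM IL-6 for 5 hrs before beta-lactamase substrate loading at room temperature.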

Assay [2] has as its target Glucocorticoid receptor (Homo sapiens) (UniProt P04150). Put plainly: GR-GFP Redistribution (AID 450;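 active means compounds whose dose series gives a full or clear partial fitted curve of increased nuclear translocation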; further: potency means the concentration at half of the fitted maximal effect). Conditions: U2OS GR-GFP nuclear translocation, laser cytometry, 2 h.
Assay [3] concerns the target Mitogen-activated protein kinase 10 (Mus musculus) (UniProt Q61831). Put plainly: JNK3 AlphaScreen Assay (AID 530; active means well fitted curve in either direction with a large enough effect, not every such curve was filed as active;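 further: kinase came from lysate of stimulated human HepG2 cells; signal reports phosphorylation of biotinylated GST-cJun 1-79 at Ser73 with 10 µM ATP; series mostly up to about 57 µM; on the % scale 0 is the no-effect control and ±100 the full control effect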). The method in brief: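 Phosphorylation of biotinylated GST-cJun(1-79) at Ser73 is measured by AlphaScreen proximity luminescence. Enzyme is JNK3 in HepG2 lysates activated with interleukin-1beta and tumor necrosis factor alpha; ATP is 10 uM final.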
Assay [4] in a line: Cell Viability - N2a (AID 540).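 Further: plate controls were DMSO alone for no effect and tamoxifen control for full effect; nearly all actives have a fitted effect of over 45% in size.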 The gist of the method:
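CellTiter-Glo ATP luminescence, read 20 min after reagent at room temperature, reported viability following 40 h compound treatment at 37 °C. N2a mouse neuroblastoma cells seeded 1500/well; Hill equation gave AC50.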

A short description of assay [5]: Cell Viability - NIH 3T3 (AID 541). Further: nearly all actives have a fitted effect of over 25% in size. Further: potency means the concentration at half of the fitted maximal effect. The gist of the method: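 Intracellular ATP (CellTiter-Glo luminescence, 20 min at room temperature) measured after 40 hr compound exposure at 37 °C of 1000 NIH 3T3 mouse fibroblasts/well in complete medium; AC50 derived by Hill-equation modelling of qHTS concentration-response curves.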
Assay [6] in a line: Cell Viability - HUV-EC-C (AID 542). Further: on the % scale 0 is the no-effect control and ±100 the full control effect; nearly all actives have a fitted effect of over 35% in size. The gist of the method: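 CellTiter-Glo luminescence measured ATP loss in HUV-EC-C cells (1000/well) after 40 hr compound exposure at 37 °C, in complete culture medium. Concentration-response data were Hill-fitted to give AC50.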
Assay [7] in a line: Cell Viability - H-4-II-E (AID 543). Further: on the % scale 0 is the no-effect control and ±100 the full control effect; nearly all actives have a fitted effect of over 35% in size. The method in brief: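 CellTiter-Glo luminescence (intracellular ATP) measured after 40 h compound exposure at 37 °C in H-4-II-E rat hepatoma cells seeded at 1500/well. Values are AC50s fitted with the standard Hill equation.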
Assay [8] is described as follows: Cell Viability - SH-SY5Y (AID 544).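 Further: 0% = DMSO alone and -100% = 100 µM tamoxifen; nearly all actives have a fitted effect of over 55% in size.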 The method in brief:
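Cytotoxicity measured via ATP-dependent luciferase luminescence (CellTiter-Glo) following 40 h, 37 °C exposure of 1500 SH-SY5Y cells per well. Concentration-response data were fitted with the standard Hill equation to give AC50.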

A short description of assay [9]: Cell Viability - Renal Proximal Tubule (AID 545).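 Further: 0% = DMSO only and -100% = 100 µM tamoxifen; nearly all actives have a fitted effect of over 40% in size.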 The gist of the method:
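Rat renal proximal tubule primary cells, 1000/well, exposed to compounds for 40 hr at 37 °C in complete medium; cellular ATP read by CellTiter-Glo luminescence. AC50 from concentration-response fitted with standard Hill equation.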

A short description of assay [10]: Cell Viability - Mesenchymal (AID 546).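 Further: cells exposed to compound for 40 hours before reading; 0% = DMSO only and -100% = 100 µM tamoxifen.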 The gist of the method:
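In this qHTS cytotoxicity format, glomerulus-derived human mesenchymal kidney cells received compound for 40 hr, then luciferase-based ATP quantitation. Concentration-response data were fitted with the Hill equation.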

A short description of assay [11]: Cellular Toxicity (caspase-3) HepG2 (AID 654).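 Further: cells exposed to compound for 16 hours before reading; 0% = DMSO alone and 100% = caspase signal from 100 µM tamoxifen.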 The method in brief:
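Caspase 3/7 activation is measured as a luminescence increase (aminoluciferin substrate) after 16 h compound exposure of human hepatocarcinoma HepG2 cells. AC50 values are Hill fits, scaled between DMSO baseline and 100 uM tamoxifen stimulation.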

Assay [12] is described as follows: Cellular Toxicity (caspase-3) Jurkat (AID 655).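 Further: cells exposed to compound for 16 h at 37 °C before reading.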 The method in brief: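 Jurkat cells (5000/well) in complete medium exposed 16 h at 37 C; caspase-3/7 activity read by Caspase-Glo luminescence after 20 min at room temperature. Normalized to DMSO and 100 uM tamoxifen; AC50 from Hill fits.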
The nature of assay [13]: Cellular Toxicity (caspase-3) HUV-EC-C (AID 656).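 Further: 0% = DMSO basal and 100% = 100 µM tamoxifen.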 The gist of the method: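 HUV-EC-C cells (1000/well) in complete medium, compound-treated 16 h at 37 °C; caspase-3/7 activity read by Caspase-Glo 3/7 luminescence. Normalized to DMSO (basal) and 100 uM tamoxifen (100%); AC50 from Hill-equation concentration-response fits.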
Assay [14] is described as follows: Cellular Toxicity (caspase-3) SHSY5Y (AID 657). The method in brief: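 SH-SY5Y human neuroblastoma cells, 1500/well, exposed to compound for 16 hours at 37 °C in complete medium. Caspase-3/7 activity read by Caspase-Glo luminescence after 1 hr at room temperature, normalized to DMSO and 10 uM staurosporine; AC50 from Hill fit.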
Assay [15] can be described thus: Cellular Toxicity (caspase-3) BJ (AID 658).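 Further: 0% = DMSO basal and 100% = 10 µM staurosporine.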 The gist of the method:
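Plated BJ cells (1000/well) rested 5 hr, received compound for 16 hr at 37 °C, then Caspase-Glo 3/7 reagent for 1 hr at room temperature before luminescence reading.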

Assay [16] in a line: Cellular Toxicity (caspase-3) MRC-5 (AID 659).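 Further: 0% = DMSO basal and 100% = 10 µM staurosporine.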 The gist of the method:
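Apoptosis readout in MRC-5 cells: luciferase light generated after caspase 3/7 cleaves a peptide-aminoluciferin substrate, measured post 16 hr compound incubation at 37 °C.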

A short description of assay [17]: Cellular Toxicity (caspase-3) Mesangial (AID 660).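 Further: cells exposed to compound for 16 h before the caspase read.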 The gist of the method: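 Caspase 3/7 activation measured by Caspase-Glo 3/7 luminescence (20 min, room temperature) following 16 h exposure of mesangial cells (1000/well); AC50 from Hill-equation fit, normalized to DMSO and 100 uM tamoxifen.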
The nature of assay [18]: Cellular Toxicity (caspase-3) SK-N-SH (AID 661).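 Further: 0% = DMSO basal and 100% = 10 µM staurosporine.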 The gist of the method:
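Caspase 3/7 activation was read by luminogenic substrate cleavage after 16 hour treatment of SK-N-SH cells. Signal was scaled between DMSO and 10 uM staurosporine, and concentration-response data were fitted with the Hill equation for AC50.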

The target of assay [19] is Glucocorticoid receptor (Homo sapiens) (UniProt P04150). Put plainly: GR-EFC Redistribution (AID 451; calls by dose curve; further: potency means the concentration at half of the fitted maximal effect). Conditions: CHO-K1 GR-EFC translocation, beta-gal luminescence, 2 h. The gist of the method:
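CHO-K1 cells stably expressing nuclear-localized β-gal enzyme acceptor and GR fused C-terminally to the enzyme donor fragment; ligand-driven nuclear translocation restores β-gal by complementation. Compounds titrated up to 46 uM final, 2 h at 37 °C; luminescence read.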

Assay [20] addresses 3',5'-cyclic-AMP phosphodiesterase 4B (Homo sapiens) (UniProt Q07343). As to the kind of experiment: qHTS Assay for Inhibitors of PDE-IV (AID 607; active means well fitted activation curve with a large enough effect in the main read-out, with a control signal flat, not every such curve was filed as active; further: % of control where 0% means no effect). The gist of the method:
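ACTOne HEK293 cells carry a modified cAMP-gated CNG channel and express endogenous PDE4; plated 1000 cells/well, compounds up to 22.9 uM final. Membrane-potential dye fluorescence (ex 535/em 590) was read; parental cells received 10 uM forskolin + 100 uM RO 20-1724.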

3',5'-cyclic-AMP phosphodiesterase 4B (Homo sapiens), sequence (Q07343 whole entry, looked up): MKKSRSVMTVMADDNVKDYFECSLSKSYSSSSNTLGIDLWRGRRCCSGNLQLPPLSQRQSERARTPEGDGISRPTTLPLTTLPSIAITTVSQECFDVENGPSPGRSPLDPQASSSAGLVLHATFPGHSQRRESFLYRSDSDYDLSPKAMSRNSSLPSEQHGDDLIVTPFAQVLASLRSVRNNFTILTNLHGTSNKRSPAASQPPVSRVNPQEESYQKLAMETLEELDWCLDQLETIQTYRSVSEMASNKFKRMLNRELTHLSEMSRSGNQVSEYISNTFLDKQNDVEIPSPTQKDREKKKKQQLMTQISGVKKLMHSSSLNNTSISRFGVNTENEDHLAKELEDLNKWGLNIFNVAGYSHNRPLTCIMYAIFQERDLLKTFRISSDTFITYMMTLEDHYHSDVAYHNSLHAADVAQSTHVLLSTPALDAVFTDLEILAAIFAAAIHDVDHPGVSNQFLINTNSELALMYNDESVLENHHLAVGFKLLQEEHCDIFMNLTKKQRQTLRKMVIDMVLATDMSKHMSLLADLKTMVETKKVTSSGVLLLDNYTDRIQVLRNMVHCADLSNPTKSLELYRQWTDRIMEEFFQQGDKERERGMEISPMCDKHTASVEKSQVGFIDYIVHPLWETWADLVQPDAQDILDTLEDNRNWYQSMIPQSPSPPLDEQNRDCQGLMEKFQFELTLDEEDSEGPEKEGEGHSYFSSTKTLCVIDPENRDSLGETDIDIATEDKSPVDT
Glucocorticoid receptor (Homo sapiens), sequence (P04150 whole entry, looked up, the tested form may be a part): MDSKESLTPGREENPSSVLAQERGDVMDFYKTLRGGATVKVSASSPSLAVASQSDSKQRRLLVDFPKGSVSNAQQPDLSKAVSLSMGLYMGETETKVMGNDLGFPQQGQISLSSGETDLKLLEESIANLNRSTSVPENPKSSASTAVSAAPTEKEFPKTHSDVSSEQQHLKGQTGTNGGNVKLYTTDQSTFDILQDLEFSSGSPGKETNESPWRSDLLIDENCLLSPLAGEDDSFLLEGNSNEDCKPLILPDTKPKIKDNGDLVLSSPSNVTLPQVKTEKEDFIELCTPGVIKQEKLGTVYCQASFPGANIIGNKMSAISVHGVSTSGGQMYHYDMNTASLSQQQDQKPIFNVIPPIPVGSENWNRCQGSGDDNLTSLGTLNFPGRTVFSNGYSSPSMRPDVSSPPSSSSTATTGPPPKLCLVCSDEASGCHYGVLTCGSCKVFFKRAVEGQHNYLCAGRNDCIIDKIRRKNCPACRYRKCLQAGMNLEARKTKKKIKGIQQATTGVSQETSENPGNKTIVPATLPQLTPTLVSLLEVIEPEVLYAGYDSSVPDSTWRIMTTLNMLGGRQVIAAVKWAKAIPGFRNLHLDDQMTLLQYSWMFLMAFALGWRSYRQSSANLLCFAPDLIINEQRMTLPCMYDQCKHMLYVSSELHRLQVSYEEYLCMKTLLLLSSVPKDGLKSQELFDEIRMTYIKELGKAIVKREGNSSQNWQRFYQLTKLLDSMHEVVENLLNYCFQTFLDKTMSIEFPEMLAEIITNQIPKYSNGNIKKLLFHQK

`O=C1NC(=O)C(c2cn(-c3ccccc3)nc2-c2ccc(F)cc2)N1` (stereo not given): the molecule was called inactive in assay [1]. For the same molecule, the Potency in [2] is above 20.6 µM.
As for `Cc1ccc(N)cc1O`, the call in assay [3], in assay [4], in [6], in assay [7], in assay [8] and in assay [9] was inactive. For the same molecule, the call in assay [10], in assay [11], in assay [12], in [13], in assay [14] and in [15] was inactive. In addition, the outcome in assay [16], in [17] and in [18] was inactive. In addition, the Potency result in assay [5] is “inactive”.
For the molecule `Nc1ccccc1N`, the outcome in assay [3], in [4], in assay [6], in assay [10], in assay [11] and in [13] was inactive. Further, the molecule was called inactive in assay [14], in assay [15], in assay [16] and in [18]. The Potency in assay [5] is 6.31 µM (active).
Consider `CC(=O)O[C@@H]1CC(C)=C2[C@H]1[C@H](C)CC[C@H]2/C=C(\C)C(=O)O`, for which the molecule was classed as inactive in assay [3], in assay [4], in assay [6], in assay [7], in assay [8] and in assay [9]. For the same molecule, the molecule was classed as inactive in assay [10], in [11], in assay [12], in [13], in assay [14] and in [15]. Moreover, the molecule was classed as inactive in assay [16], in assay [17] and in assay [18]. Also, the Potency result in [5] is “inactive”.
Consider `Cc1ccccc1CN1C2=NCCN2C(=O)C2=C1CCN(Cc1ccccc1)C2`, for which the outcome in assay [1] and in assay [20] was inactive. Besides, the values for the Potency in assay [2] and in [19] were above 46 µM and above 9.22 µM, respectively. In assay [3], the activity change, negative = inhibition is -0.448% [at 11.4 µM].
As to `COc1ccc2c(OC)c3ccoc3nc2c1OC`, the call in assay [1], in assay [3] and in [20] was inactive. Moreover, the Potency in assay [2] was > 20.6 µM and > 46 µM; in assay [19], > 20.6 µM and > 46 µM.
Consider `CC(=O)O[C@H]1C(=O)[C@@]2(C)[C@H]([C@H](OC(=O)c3ccccc3)[C@]3(O)C[C@H](OC(=O)[C@H](O)[C@@H](NC(=O)c4ccccc4)c4ccccc4)C(C)=C1C3(C)C)[C@]1(OC(C)=O)CO[C@@H]1C[C@@H]2O`, for which the Potency in [2] and in [19] was above 46 µM throughout. Moreover, the result in assay [3] and in assay [20] was inactive.
As for `COc1ccc(C[C@H](N)C(=O)N[C@@H]2[C@H](O)[C@H](n3cnc4c(N(C)C)ncnc43)O[C@@H]2CO)cc1`, the Potency in assay [2] and in assay [19] was above 20.6 µM in each case. In addition, the molecule was called inactive in [3] and in assay [20].
As for `CC[C@]1(O)CC2CN(CCc3c([nH]c4ccccc34)[C@@](C(=O)OC)(c3cc4c(cc3OC)N(C=O)[C@H]3[C@@](O)(C(=O)OC)[C@H](OC(C)=O)[C@]5(CC)C=CCN6CC[C@]43[C@@H]65)C2)C1` (stereo not given in full), the molecule was classed as inactive in assay [1]. For the same molecule, the Potency in assay [2] was above 20.6 µM.

Source of the values: PubChem BioAssay (NCATS).
